Measured values: PubChem BioAssay (NCATS)
“And” between values parts separate entries of the source, which are not always exact repeats. Equal entries are not always repeated. Inconclusive results are not listed. Entries that show only a call come without a potency. Unmarked numbers belong to inactive results. The source made the active and inactive calls. The call rests on the fitted dose curve; in most records, active means well fitted curve in the direction sought with a large enough effect; inconclusive means small, poorly fitted or top-dose-only effect, or another doubt; inactive means no such curve, though single readings can be large; an effect the other way counts as inactive or inconclusive.

Columns and labels:
[1] = target: Calcium and integrin-binding protein 1 (Homo sapiens) (UniProt Q99828); test: Primary qHTS for Identification of Calcium Integrin Binding Protein 1 (CIB1) Competitor (AID 1508620); settings: CIB1-GST / FITC-alphaIIb peptide fluorescence polarization; series mostly up to 114 µM;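 on activity change, negative = inhibition: GST tagged CIB1 binding a fluorescein labelled alphaIIb integrin peptide tracer; top concentration of the series differs between compounds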
Chain of Calcium and integrin-binding protein 1 (Homo sapiens) (Q99828 whole entry, looked up): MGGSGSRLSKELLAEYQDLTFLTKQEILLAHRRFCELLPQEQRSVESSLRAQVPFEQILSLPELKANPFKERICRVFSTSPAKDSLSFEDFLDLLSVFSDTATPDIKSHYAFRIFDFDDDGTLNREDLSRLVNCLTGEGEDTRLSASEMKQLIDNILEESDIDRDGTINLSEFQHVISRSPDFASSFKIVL
Method in brief: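 Fluorescence polarization competition: GST-tagged CIB1 (1 uM final) preincubated with compound 15 min at room temperature, then FITC-labelled alphaIIb peptide (100 nM final) added. After 15 min at room temperature, polarization read at Ex 480/Em 540.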

[2] = Primary qHTS for inhibitors of nuclear receptor binding SET domain protein 2 (NSD2) in an isogenic RCH-ACV NSD2 p.E1099K mutant (9B) (AID 1645876); settings: RCH-ACV NSD2 E1099K (9B) viability, CellTiter-Glo, 72 h; series mostly up to 44.9 µM; further: nearly all actives have a fitted effect of over 70% in size
[3] = Primary qHTS for inhibitors of nuclear receptor binding SET domain protein 2 (NSD2) in an RCH-ACV wild type WT cells (2C) (AID 1645877); settings: RCH-ACV (leukaemia line) NSD2 WT (2C) viability, CellTiter-Glo, 72 h; series mostly up to 44.9 µM; further: nearly all actives have a fitted effect of over 70% in size
Potency means the concentration at half of the fitted maximal effect.

Structure (SMILES) | Potency [1] | Potency [2] | Potency [3] | activity change, negative = inhibition [1]
C=C1C(=O)O[C@@H]2C[C@@]3(C)CCCC(=C)[C@]3(O)C[C@H]12 | inactive | 8.17 µM (active) | 6.49 µM (active) | 
Cn1ncc(Cl)c1-c1cc(C(=O)N[C@H](CN)Cc2ccc(F)c(F)c2)oc1Cl | inactive | 0.649 µM (active) | 0.515 µM (active) | 
COc1ccc(CCc2nc3cc(-c4c(C)noc4C)ccc3n2CC(C)N2CCOCC2)cc1Cl (stereo not given) | inactive | 2.3 µM (active) | 2.58 µM (active) | 
CN1CCN(C2CCN(C(=O)Nc3cc(Oc4ccc(NC(=O)C5(C(=O)Nc6ccc(F)cc6)CC5)c(F)c4)ccn3)CC2)CC1 | inactive | 6.49 µM (active) and 11.8 µM (active) | 7.28 µM (active) and 10.5 µM (active) | 
COc1ccc(C(=O)O[C@H]2C=COC=C3C=C4C(=O)N(C)C(=S)C(=O)N4[C@@H]32)cc1Oc1cc(C=O)ccc1O | 22400 nM (active) | 6.32 µM (active) | 2.82 µM (active) | 
Nc1nc(NC2CC2)cc(-c2cccc(Cl)c2Cl)n1 | inactive | 4.59 µM (active) | 2.58 µM (active) | 
COC(=O)C1=COC(O[C@@H]2O[C@H](CO[C@@H]3O[C@H](COC(=O)/C=C\c4ccc(O)cc4)[C@@H](O)[C@H](O)[C@H]3O)[C@@H](O)[C@H](O)[C@H]2O)C2C(CO)=CCC12 (stereo not given in full) | inactive | inactive | inactive | 
Cc1cc(-c2ncc(-c3cccnc3)cc2/C=C/c2ccccc2)cnc1-c1cccnc1 | inactive | inactive | inactive | 
CC(=O)O[C@H]1CC(C)(C)CC2[C@]13CO[C@@]21CCC2[C@@]4(C)CC[C@H](O[C@@H]5OC[C@H](O[C@@H]6O[C@H](CO)[C@@H](O)[C@H](O)[C@H]6O[C@@H]6OC[C@@H](O)[C@H](O)[C@H]6O)[C@H](O)[C@H]5O[C@@H]5O[C@H](CO)[C@@H](O)[C@H](O)[C@H]5O)[C@@](C)(CO)C4CC[C@@]2(C)[C@]1(C)C[C@H]3O (stereo not given in full) | inactive | 2.45 µM (active) | 3.88 µM (active) | 
C1=Cc2ccccc2C(=C2CCN(CCCCc3nn[nH]n3)CC2)c2ccccc21 | inactive | inactive | inactive | 
C/C1=C/CCC2=CC(OC2=O)C(C)(C)/C=C/C1=O (stereo not given) | inactive | 0.578 µM (active) | 0.459 µM (active) | 
C[C@@H]1C[C@H]2O[C@@]3(O[C@@H]2C(C)(C)O)C(O)[C@@]2(C)C4CCC5C(C)(C)[C@@H](O[C@H]6OC[C@H](O)[C@@H](O)[C@@H]6O)CC[C@@]56C[C@@]46CC[C@]2(C)C13 (stereo not given in full) | inactive | inactive | inactive | 
C=C1C(=O)O[C@@H]2[C@H]1CCC(C)=C(CCC(=O)O)[C@@]2(C)O | inactive | 20.5 µM (active) | 10.3 µM (active) | 
Cc1nnc(C[C@@H]2C=C(c3ccc(Cl)cc3)c3ccccc3-n3c(C)nnc32)o1 | inactive | 0.332 µM (active) | 0.296 µM (active) | 
C/C(=C\CO[C@@H]1O[C@H](CO[C@H]2OC[C@](O)(CO)[C@H]2O)[C@@H](O)[C@H](O)[C@H]1O)C(C)(C)O | inactive | inactive | inactive | 
Cc1ccc(-c2ncccn2)c(C(=O)N2C[C@H](COc3ccc(F)cn3)CC[C@H]2C)c1 | inactive | inactive | inactive | 
CC1(C)CC[C@]2(C(=O)O)CC[C@]3(C)C(=CCC4[C@@]5(C)C[C@@H](O)[C@H](O)C(CO)(CO)C5CC[C@]43C)C2[C@@H]1O (stereo not given in full) | inactive | 8.93 µM (active) | 8.93 µM (active) | 
CC(C)(C)C1CCN(C(=O)n2ncc(C(O)(c3ccccc3)c3ccccc3)n2)CC1 | inactive | 20.5 µM (active) | 11.5 µM (active) | 
Cc1[nH]c(/C=C2\C(=O)Nc3ccc(S(=O)(=O)N(C)c4cccc(Cl)c4)cc32)c(C)c1C(=O)N1CCN(C)CC1 | inactive | 9.16 µM (active) and 5.25 µM (active) | 7.28 µM (active) and 5.25 µM (active) | 
Cc1ccc(C(C)C)c(O[C@@H]2O[C@H](CO)[C@@H](O)[C@H](O)[C@H]2O)c1 | inactive | inactive | inactive | 
COc1ccccc1C(=O)Nc1cccc(NC(=O)c2cccc(C)c2)c1 | inactive | inactive | inactive | 
CN1CCc2cc3c(cc2C(=O)Cc2cc4c(cc2C1)OCO4)OCO3 | inactive | inactive | inactive | 
C=CC(C)(O)CC/C=C(\C)C(=O)OC1C(O)C(CO)OC(OC(=O)C23CCC(C)(C)CC2C2=CCC4C5(C)CCC(OC6OC(COC7OCC(OC(C)=O)C(O)C7OC7OC(COC(C)=O)C(O)C(O)C7OC(C)=O)C(O)C(O)C6OC6OCC(O)C(O)C6O)C(C)(C)C5CCC4(C)C2(C)C(O)C3O)C1OC1OCC(OC2OCC(O)C(OC3OCC(O)C(O)C3O)C2O)C(O)C1O (stereo not given) |  | 0.792 µM (active) | 1.25 µM (active) | 5.75% [at 12.4 µM]
C/C=C(/C)C(=O)O[C@H]1[C@H](OC(=O)/C(C)=C\C)[C@@]23C(CC1(C)C)[C@]1(CCC4[C@@]5(C)CC[C@H](O[C@@H]6O[C@H](C(=O)O)[C@@H](O)[C@H](O[C@@H]7O[C@H](CO)[C@H](O)[C@H](O)[C@H]7O[C@@H]7O[C@@H](C)[C@H](O)[C@@H](O)[C@H]7O[C@@H]7OC[C@@H](O)[C@H](O)[C@H]7O)[C@H]6O[C@@H]6O[C@H](CO)[C@H](O)[C@H](O)[C@H]6O)C(C)(C)C5CC[C@@]4(C)[C@]1(C)C[C@H]2O)O[C@H]3O (stereo not given in full) |  | 1.22 µM (active) | 2.18 µM (active) | -2.7% [at 12.4 µM]
C=C1C(=O)O[C@@H]2C3C(=C(C)[C@@H](O)[C@@H](OC(=O)/C(=C/C)COC(C)=O)[C@@H]12)C(=O)[C@H]1O[C@@]31C (stereo not given in full) | inactive | 2.82 µM (active) | 1.59 µM (active) | 
